# hgDAF-12 ag – activates the H. glycines DAF-12 receptor ligand-binding domain; HEK293 GAL4-hgDAF12 UAS-luciferase reporter, agonist luminescence; normalized to butyrate control; activation, % at 6.8 µM; 1.8% of 370,000 active;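 active means activation above a cutoff set at the mean of all screened compounds plus 3 SD, cut at about 10% in these data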;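 further: 0% = DMSO wells and 100% = sodium butyrate wells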
# DAX1 inh-1 – blocks DAX1 repression of SF-1 activated StAR promoter; HEK293T StAR-luciferase reporter, SF-1/DAX-1 repression relief; 1.1% of 370,000 active; inhibition, % at 6.8 µM;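 active means inhibition above the mean over all tested compounds plus 3 SD, cut at about 3.6% in these data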;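 further: 0% = DAX-1 cells with DMSO and 100% = cells lacking DAX-1 with DMSO; higher inhibition means more luminescence from relief of DAX-1 repression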
# hcDAF12 agonist – activates DAF-12 receptor from parasite H. contortus; 1.4% of 370,000 active; activation, % at 6.8 µM; HEK293 hcDAF-12 lit1-tk-luc reporter, luminescence; 0% DMSO, 100% Δ7-dafachronic acid; AID 652067;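 active means activation above the mean of all tested compounds plus 3 SD, cut at about 5.5% in these data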;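 further: 100% = response to 3 µM Δ7-dafachronic acid high control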
# DAX1 inh-2 – NR0B1 (DAX1) inhibition; AID 504766; 0.99% of 340,000 active; P51843; inhibition, % at 6.75 µM; HEK293 Gal4-DAX1 luciferase reporter, luminescence;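 active means inhibition above the mean over all tested compounds plus 3 SD, cut at about 4.2% in these data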;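 further: 0% = DAX1-transfected cells with DMSO and 100% = empty-vector control cells with DMSO; inhibition shows as a rise in luminescence from relieved DAX1 repression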
# SMARCA2 activ – SMARCA2 function activation, primary screen; MG213 cells, MMTV-luciferase reporter, dexamethasone, overnight; activation, % at 9.1 µM; 1% of 370,000 active; in the data active means activation above about 7.8%;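 further: 0% = vehicle wells and 100% = reference activator wells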
# ssDAF12 agonist – S. stercoralis DAF-12 activation, primary screen; HEK293 ssDAF-12/GRIP1 lit1-tk-luc reporter, luminescence; % of 3 µM dafachronic acid response; 1% of 370,000 active; activation, % at 6.8 µM; AID 652126;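 active means activation above the mean over all tested compounds plus 3 SD, cut at about 0.9% in these data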;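 further: 0% = DMSO-only wells and 100% = 3 µM delta7-dafachronic acid wells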
# hgDAF12 conf – hgDAF-12 agonism, confirmation assay. 80% of 3,300 active. AID 743050. HEK293 GAL4-hgDAF12 luciferase reporter, agonist mode; percent of butyrate response. activation, % at 6.8 µM. shares compounds with hgDAF-12 ag;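 active means mean activation over triplicate wells above the hit cutoff derived from the earlier primary screen, cut at about 11% in these data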;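 further: 0% = DMSO low control and 100% = 2 mM sodium butyrate high control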
# LXRb DAF12 ctr – counter-screen for DAF-12 agonists: agonists of human LXR-beta. shares compounds with hgDAF-12 ag. 3,300 tested, under 10 active. AID 743051. activation, % at 6.8 µM. HEK293 Gal4-LXR luciferase reporter, 24 h;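 active means mean activation of the triplicate above a set limit carried over from the primary screen, none filed active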
# * = called active by the depositor; . = no result given. In the library only some 4.8% were active in any assay of this set; here they are far more common.
SMILES,hgDAF-12 ag,DAX1 inh-1,hcDAF12 agonist,DAX1 inh-2,SMARCA2 activ,ssDAF12 agonist,hgDAF12 conf,LXRb DAF12 ctr
Cn1c(N2CCN(S(=O)(=O)c3ccc(Cl)cc3)CC2)nc2ccccc21,-2,1,1,0,-4,-2,.,.
Cc1cccc(C)c1NC(=O)CN1C(=O)C2CC=CCC2C1=O (stereo not given),0,-1,1,0,3,-2,.,.
CCOC(=O)c1cn[nH]c1N,-2,0,0,0,0,-1,.,.
CC1=NN(C(=O)COc2ccccc2C)C(O)(c2ccc(Cl)cc2)C1 (stereo not given),1,-1,-1,-1,0,-1,.,.
CCC(C)Nc1nc(Cl)nc(N(C#N)CN2C(=O)c3ccccc3S2(=O)=O)n1 (stereo not given),2,0,-1,1,6,-1,.,.
COc1ccc(/C=C/C(=O)Nc2ccccc2)cc1OC,17*,3,2,0,2,0,10,0
O=C(Nc1ccc2ccccc2c1)C1CC2CCC1C2 (stereo not given),15*,.,3,.,.,0,12*,1
Cc1cc(C(=O)COC(=O)c2ccccc2O)c(C)n1CC1CCCO1 (stereo not given),-19,-9,-9,-4,-8,-3,.,.
O=C(Cn1c(=O)c(=O)n(Cc2ccccc2)c2ccc(Cl)cc21)Nc1cccc(F)c1,26*,0,-1,1,1,0,0,0
CCN(CC)CC(O)CNc1ccnc2c(Cl)ccc(Cl)c12 (stereo not given),13*,1,1,1,0,0,3,0
Cc1ccc(C(=O)NN=Cc2ccc3c(c2)OCO3)cc1,15*,1,1,1,4,0,12*,0
Cc1cc2ccccn2c1C(=O)c1nc(NCc2ccco2)ncc1Cl,-3,-1,-2,4,0,-2,.,.
CC(Sc1nc2ccccc2s1)C(=O)NCc1ccc2c(c1)OCO2 (stereo not given),2,0,2,0,1,0,.,.
O=C(Nc1cccnc1)c1sc2cccc(F)c2c1Cl,17*,4.1*,6.0*,1,1,-1,15*,0
